Twelve compounds from PubChem BioAssay AID2284367 (EPA ToxCast) can be followed below.

SMILES strings stand for the structures. Some compounds were tested as several samples or in several runs, with calls that do not always agree. Activity calls are given as the source filed them. Rule for the calls: active = hit-call score of the fitted dose curve at least 0.9, where 1 is the maximum; inactive = score below 0.9.

Chain of human Peroxisome Proliferator-activated Receptor alpha (PPARa) Agonism, conducted at France lab site, PPARA (gene 5465) (Q07869 whole entry, looked up): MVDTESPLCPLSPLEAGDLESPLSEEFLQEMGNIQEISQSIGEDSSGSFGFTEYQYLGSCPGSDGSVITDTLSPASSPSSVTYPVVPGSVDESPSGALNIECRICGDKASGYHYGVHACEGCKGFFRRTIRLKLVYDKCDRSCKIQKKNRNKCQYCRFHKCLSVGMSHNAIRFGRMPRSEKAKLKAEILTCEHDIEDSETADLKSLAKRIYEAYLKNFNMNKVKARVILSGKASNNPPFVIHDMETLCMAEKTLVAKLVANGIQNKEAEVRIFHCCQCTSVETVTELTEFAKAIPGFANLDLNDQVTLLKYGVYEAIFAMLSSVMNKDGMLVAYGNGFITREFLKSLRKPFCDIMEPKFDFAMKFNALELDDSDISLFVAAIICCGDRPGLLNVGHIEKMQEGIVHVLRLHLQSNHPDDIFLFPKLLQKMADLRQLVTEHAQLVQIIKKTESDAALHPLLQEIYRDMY

This test addresses human Peroxisome Proliferator-activated Receptor alpha (PPARa) Agonism, conducted at France lab site, PPARA (gene 5465) (UniProt Q07869). Description: ERF_FR_NR_COA_hPPARA: Eurofins (ERF) Nuclear Receptor (NR) Functional Coactivator Assay for human Peroxisome Proliferator-activated Receptor alpha (PPARa) Agonism, conducted at France lab site. The method, then: ERF_FR_NR_COA_hPPARA is a biochemical, single-readout assay that uses extracted gene-proteins in a cell-free assay. Measurements were taken 2 hours after chemical dosing in a 384-well plate. See PPARalpha Human NHR Functional Agonist Coactivator Assay, Cerep.ERF_FR_NR_COA_hPPARA is an assay component calculated from the ERF_FR_NR_COA_hPPARA assay. It is designed to measure FRET using a type of binding reporter as detected by fluorescence intensity of GW7647 with fluorimetry technology.Data from the assay component ERF_FR_NR_COA_hPPARA was analyzed at the assay endpoint, ERF_FR_NR_COA_hPPARA, in the positive analysis fitting direction relative to DMSO as the negative control and baseline of activity. Using a type of binding reporter, gain-of-signal activity can be used to understand changes in binding as they relate to gene PPARA. To generalize the intended target to other relatable targets, this assay endpoint is annotated to the nuclear receptor intended target family, where the subfamily is non-steroidal.
Human cells are incubated for 3 hours at room temprature with GW7647 as control activator. Test Sample Requirements: Minimum for 1) Screen: 75 ul of 10 mM stock or 1 mg (pre-weighed) powder (assuming FW =<500 and purity 100%).
On to `CN(CCOc1ccc(CC2SC(=O)NC2=O)cc1)c1ccccn1` (stereo not drawn), for which the compound was called inactive.

On to `O=C(Cl)C(F)(F)C(F)(F)C(F)(F)C(F)(F)C(F)(F)C(F)(F)F`, for which the result was inactive.

As to `O=C(CC(=O)C(F)(F)C(F)(F)C(F)(F)F)c1cccs1`, the outcome was inactive.

Regarding `O=C(O)C(F)(F)C(F)(F)C(F)(F)C(F)(F)C(F)(F)C(F)(F)C(F)(F)F`, the AC50 (usually the midpoint of the concentration-response curve, whichever way the signal moves) was 3.17 µM (active) and the result was inactive.

Take `O=C(O)C(F)(F)OC(F)(F)C(F)(F)OC(F)(F)F`: the outcome was inactive.

Take `O=C(O)C(F)(F)C(F)(F)C(F)(F)C(F)(F)C(F)(F)C(F)(F)F`: the call was inactive.

Regarding `O=C(O)C(F)(F)C(F)(F)C(F)(F)C(F)(F)C(F)(F)C(F)(F)C(F)F`, the call was inactive.

Consider `CC(C)(Oc1ccc(C(=O)c2ccc(Cl)cc2)cc1)C(=O)O`, for which the outcome was inactive.

For `O=C(O)CCC(F)(F)C(F)(F)C(F)(F)F`, the result was inactive.

For the compound `O=S(=O)(O)C(F)(F)C(F)(F)C(F)(F)C(F)(F)C(F)(F)C(F)(F)C(F)(F)C(F)(F)F`, the compound was classed as inactive.

`O=S(=O)(O)C(F)(F)C(F)(F)C(F)(F)C(F)(F)C(F)(F)C(F)(F)F`: the call was inactive.

For the compound `O=C(O)C(F)(F)C(F)(F)C(F)(F)C(F)(F)C(F)(F)C(F)(F)C(F)(F)C(F)(F)Cl`, the compound was called inactive.
